# Data: the supplement of paper PMC6992640
# ± gives the standard deviation of the averaged measurements.
# Test system: HCI01 (cells of a triple-negative basal-like breast cancer xenograft)
# Assay: cell viability (% of vehicle); higher = less cytotoxic
# Settings: 10 µM; 72 h
# 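Note: PDX cells carrying CMV promoter-driven luciferase, viability read as total photon flux per second by IVIS imaging following D-luciferin, vehicle control 0.1% DMSO.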
row,SMILES,cell viability
1,Cc1cc(C2CCCCC2)n(O)c(=O)c1.NCCO [Ciclopirox ethanolamine],113 ± 52
2,Nc1cccc2c1C(=O)N(C1CCC(=O)NC1=O)C2=O (configuration not stated) [Pomalidomide (CC-4047)],122 ± 2
3,COC1C(OC(N)=O)C(O)C(Oc2ccc3c(O)c(NC(=O)c4ccc([O-])c(CC=C(C)C)c4)c(=O)oc3c2C)OC1(C)C.[Na+] (configuration not stated) [Novobiocin Sodium],126 ± 61
4,O=C1NC(=O)[C@@H](c2c[nH]c3ccccc23)[C@H]1c1cn2c3c(cccc13)CCC2 [Tivantinib (ARQ 197)],161 ± 20
5,CNCc1ccc(-c2[nH]c3cc(F)cc4c3c2CCNC4=O)cc1.O=P(O)(O)O,161.1 ± 0.84
6,CC(=O)N[C@H](Cc1ccc2ccccc2c1)C(=O)N[C@H](Cc1ccc(Cl)cc1)C(=O)N[C@H](Cc1cccnc1)C(=O)N[C@@H](CO)C(=O)N[C@@H](Cc1ccc(O)cc1)C(=O)N[C@H](CCCNC(N)=O)C(=O)N[C@@H](CC(C)C)C(=O)N[C@@H](CCCNC(=N)N)C(=O)N1CCC[C@H]1C(=O)N[C@H](C)C(N)=O [Cetrorelix],111 ± 16
7,COc1ccc(C=Cc2cc(OC)c(OC)c(OC)c2)cc1OP(=O)([O-])[O-].[Na+].[Na+] [Fosbretabulin (Combretastatin A4 Phosphate (CA4P)) Disodium],185 ± 47
8,COC(=O)NC(C(=O)NC(Cc1ccccc1)C(O)CN(Cc1ccc(-c2ccccn2)cc1)NC(=O)C(NC(=O)OC)C(C)(C)C)C(C)(C)C.O=S(=O)(O)O (configuration not stated),134 ± 8.2
9,NC(=O)N1CCC(CC(=O)N2CCC(C3c4ncc(Br)cc4CCc4cc(Cl)cc(Br)c43)CC2)CC1 (configuration not stated) [Lonafarnib],72.5 ± 68
10,C#C[C@]1(O)CC[C@H]2[C@@H]3CCC4=CCCC[C@@H]4[C@H]3C(=C)C[C@@]21CC [Desogestrel],94.9 ± 2.5

# Test system: HCI03 (cells of an ER-positive luminal breast cancer xenograft)
# Assay: as above
# Settings: 10 µM; 72 h
row,SMILES,cell viability
1,Cc1ccc(-n2[nH]c(C)c(NN=C3C=CC=C(c4cccc(C(=O)O)c4)C3=O)c2=O)cc1C.NCCO.NCCO [Eltrombopag Olamine],79.3
2,CCN1CCN(c2cc3c(cc2F)c(=O)c(C(=O)O)cn3C2CC2)CC1 [Enrofloxacin],106
3,C[N+]1(C)C2CCC1CC(OC(=O)C(O)c1ccccc1)C2.[Br-] (configuration not stated) [Homatropine Methylbromide],97.6
4,COc1ccc(C2CNC(=O)C2)cc1OC1CCCC1 (stereo not drawn) [S- (+)-Rolipram],152
5,CO[C@H]1/C=C/O[C@@]2(C)Oc3c(C)c(O)c4c(O)c(c5c(nc6cc(C)ccn65)c4c3C2=O)NC(=O)/C(C)=C\C=C\[C@H](C)[C@H](O)[C@@H](C)[C@H](O)[C@@H](C)[C@H](OC(C)=O)[C@@H]1C [Rifaximin (Xifaxan)],115
6,CS(=O)(=O)N1CCN(Cc2cc3nc(-c4cccc5[nH]ncc45)nc(N4CCOCC4)c3s2)CC1,94.8
7,O=C(O)C1=COC(OC2OC(CO)C(O)C(O)C2O)C2C(CO)=CCC12 (configuration not stated) [Geniposidic acid],150
8,CCC(CC)C(NC(C)=O)C1C(N=C(N)N)CC(C(=O)O)C1O (configuration not stated) [Peramivir],110
9,CC(C)NCC(O)c1ccc(NS(C)(=O)=O)cc1.Cl (configuration not stated) [Sotalol hydrochloride],150
10,Cc1cc(NS(=O)(=O)c2ccc(N)cc2)no1 [Sulfamethoxazole],127
11,CC(C)(O)c1ccccc1CCC(SCC1(CC(=O)[O-])CC1)c1cccc(C=Cc2ccc3ccc(Cl)cc3n2)c1.[Na+] (configuration not stated) [Montelukast Sodium],169
12,CCC(C)C(=O)OC1CC(C)C=C2C=CC(C)C(CCC3CC(O)CC(=O)O3)C21 (configuration not stated) [Lovastatin],115
13,Nc1nc(Cl)nc2c1ncn2C1OC(CO)C(O)C1F (configuration not stated) [Clofarabine],175
14,CC(=O)[N-]S(=O)(=O)c1ccc(N)cc1.[Na+] [Sulfacetamide Sodium],86.1
15,Cc1cccc(C)c1NC(=O)C1CCCCN1C.Cl (configuration not stated) [Mepivacaine HCl],89.2
16,Cc1onc(-c2ccccc2Cl)c1C(=O)NC1C(=O)N2C1SC(C)(C)C2C(=O)[O-].O.[Na+] (configuration not stated) [Cloxacillin Sodium],176
17,CN1CCC(=C2c3ccccc3C=Cc3ccccc32)CC1.Cl [Cyproheptadine hydrochloride],115
